Source: PubChem BioAssay
The other results are listed elsewhere or left out. Active and inactive are the calls of the source.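 How the source made its calls, unless noted: active means inhibition above a set limit taken from the earlier primary screen (cut at about 63% in these data); inactive means the rest.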

assay: suppression of KLF5 promoter-driven luciferase – DLD-1 cells, luminescence, confirmation (AID 1834); conditions: DLD-1 KLF5 promoter firefly luciferase reporter, at 4 µM, stronger effect = higher value;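 further: 0% = DMSO wells and 100% = LY294002 at 200 µM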

Compound | inhibition
COc1ccc(C(=O)Nc2ccccc2C(=O)N/N=C/c2ccc(O)c(OC)c2)cc1 | 111% (active)
C[C@@H]1C[C@@H]2O[C@H]2/C=C\C=C\C(=O)Cc2c(Cl)c(O)cc(O)c2C(=O)O1 | 67.1% (active)
CCOC(=O)CSC1=C(C#N)C(c2sccc2C)CC(=O)N1 (stereo not given) | 63.3% (active)
CSc1nc(N(C)NC(=O)c2cccc(C)c2)c2ccccc2n1 | 88.7% (active)
COc1cccc(/C=N/Nc2ncc(C(F)(F)F)cc2Cl)c1O | 99.8% (active)
CCOc1cc(C(=O)N2CCc3cc(OC)c(OC)cc3C2)ccc1OC(F)F | 85.3% (active)
Cc1ccc2[nH]c(=O)c(CN(CCCN(C)C)C(=O)Nc3cccc(Cl)c3)cc2c1 | -15.6% (inactive)
COc1ccc(Nc2cc(C)nc(-n3nc(C)cc3C)n2)cc1 | 78.8% (active)
CC(=O)c1ccc(Oc2cc(C)nc(-n3nc(C)cc3C)n2)cc1 | 63.5% (active)
Cn1nccc1C(=O)NC1CCCc2c1cnn2-c1ccc(F)cc1F (stereo not given) | 24.7% (inactive)
CCOc1ccccc1NC(=O)Cn1nnc(C(=O)NCc2cccs2)c1N | 83.1% (active)
CCn1c(SCC(=O)Nc2nccs2)nnc1-c1ccncc1 | 3.83% (inactive)
CCOC(=O)c1sc(NC(=O)c2sc(C)nc2C)nc1C | 69.3% (active)
COc1ccccc1N1CCN(C(=O)c2cc(=O)c3cc(C)cc(C)c3o2)CC1 | 87.3% (active)
Cc1ccc(/C=N/NC(=O)COc2ccccc2-c2ccccc2)cc1 | 85.4% (active)
CN(CCO)c1ccc(/C=N/Nc2nncc3ccccc23)cc1 | 91.2% (active)
COc1ccccc1C1C2=C(COC2=O)Nc2cc3c(cc21)OCO3 (stereo not given) | 88.1% (active)
CCNC(=O)CCc1nc(-c2ccc(C(C)(C)C)cc2)no1 | 56% (inactive)
O=c1cc(-c2ccccc2)[nH]c2cc(F)ccc12 | 77.9% (active)
CN(c1ccc2nc3ccccc3c(=O)n2n1)C1CCCCC1 | 72.9% (active)

assay: IEC-6 intestinal cell killing – luminescence, triplicate, cytotoxicity control for KLF5 inhibitor project (AID 1905; in the data active means inhibition above about 23%;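 further: cells exposed to compounds for 48 hours before viability read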); conditions: IEC-6 rat intestinal cells, viability luminescence; at 4 µM; stronger effect = higher value

Compound | inhibition
COc1ccc(C(=O)Nc2ccccc2C(=O)N/N=C/c2ccc(O)c(OC)c2)cc1 | 4.51% (inactive)
C[C@@H]1C[C@@H]2O[C@H]2/C=C\C=C\C(=O)Cc2c(Cl)c(O)cc(O)c2C(=O)O1 | 38% (active)
CCOC(=O)CSC1=C(C#N)C(c2sccc2C)CC(=O)N1 (stereo not given) | 57.3% (active)
CSc1nc(N(C)NC(=O)c2cccc(C)c2)c2ccccc2n1 | 73.4% (active)
COc1cccc(/C=N/Nc2ncc(C(F)(F)F)cc2Cl)c1O | 0.75% (inactive)
CCOc1cc(C(=O)N2CCc3cc(OC)c(OC)cc3C2)ccc1OC(F)F | 59.4% (active)
Cc1ccc2[nH]c(=O)c(CN(CCCN(C)C)C(=O)Nc3cccc(Cl)c3)cc2c1 | 6.49% (inactive)
COc1ccc(Nc2cc(C)nc(-n3nc(C)cc3C)n2)cc1 | 60.9% (active)
CC(=O)c1ccc(Oc2cc(C)nc(-n3nc(C)cc3C)n2)cc1 | 57.9% (active)
Cn1nccc1C(=O)NC1CCCc2c1cnn2-c1ccc(F)cc1F (stereo not given) | 13.8% (inactive)
CCOc1ccccc1NC(=O)Cn1nnc(C(=O)NCc2cccs2)c1N | 58.1% (active)
CCn1c(SCC(=O)Nc2nccs2)nnc1-c1ccncc1 | 8.72% (inactive)
CCOC(=O)c1sc(NC(=O)c2sc(C)nc2C)nc1C | 2.65% (inactive)
COc1ccccc1N1CCN(C(=O)c2cc(=O)c3cc(C)cc(C)c3o2)CC1 | 58.2% (active)
Cc1ccc(/C=N/NC(=O)COc2ccccc2-c2ccccc2)cc1 | 74.2% (active)
CN(CCO)c1ccc(/C=N/Nc2nncc3ccccc23)cc1 | -0.69% (inactive)
COc1ccccc1C1C2=C(COC2=O)Nc2cc3c(cc21)OCO3 (stereo not given) | 82.9% (active)
CCNC(=O)CCc1nc(-c2ccc(C(C)(C)C)cc2)no1 | -2.69% (inactive)
O=c1cc(-c2ccccc2)[nH]c2cc(F)ccc12 | 59.3% (active)
CN(c1ccc2nc3ccccc3c(=O)n2n1)C1CCCCC1 | 9.18% (inactive)
